Results filed as inconclusive are left out. Unmarked numbers belong to inactive results.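 The calls were made as follows: active = cell viability at or below a set limit in both duplicate runs, the limit being the all-compound median minus 4 SD (cut at about 23% in these data, passing the limit was not always enough); inconclusive = no clear call, values can overlap the other calls; inactive = the rest.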

This experiment in a line: viability of HCT116 without oncogenic beta-catenin – human colon tumor cells, pilot screen (AID 823).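 Also: 0% = wells killed by 20 µM Hyamine and 100% = untreated DMSO cell wells.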 As to conditions: HCT116 beta-catenin knockout viability, CellTiter-Glo, 60 h; at 10 µM; hits give low values. A general note: ATP-based viability assays read luminescence as a measure of living cells.
A word on the viability: it is a read-out of living cells in per cent, often relative to untreated cells. On to `Brc1ccc(Oc2nnnn2-c2ccccc2)cc1`, for which the viability is 95.3%.
The same measure for `COc1cc(Cl)c(S(=O)(=O)N2CCN(Cc3ccc4c(c3)OCO4)CC2)cc1Cl`: 84.2%; for `Cc1ccc(-c2nc(C(=O)NC3CCCCCC3)no2)cc1`: 103%; for `O=C(c1cc(C2CC2)on1)N1CCN(c2ccc(F)cc2)CC1`: 96.8%.
The same measure for `Brc1ccc(-c2nnc3ccc(N4CCN(c5ccccc5)CC4)nn23)cc1`: 82.8%.
The same measure for `CCOC(=O)c1ccccc1NC1c2ccccc2C(=O)N1c1ccc(C)cn1` (stereo unspecified): 72.9%.
With `O=C1c2ccccc2C(Nc2ccc(S(=O)(=O)N3CCOCC3)cc2)N1c1cccnc1` (stereo unspecified), the viability is 102%.
The result for `Cc1ccccc1S(=O)(=O)Cc1ccc(C(=O)N2CC(C)CC(C)C2)o1` (stereo unspecified) reads 103%; that for `CCOC(=O)C1CCN(C(=O)Nc2ccc(Cl)cc2)CC1`, 96.7%.
The result for `Cc1c(S(=O)(=O)N2CCc3ccccc3C2)c(=O)n(C)c(=O)n1C` reads 103%; that for `Cc1ccc(Cl)cc1N1CCN(C(=O)CCS(=O)(=O)c2cccc3nonc23)CC1`, 79.5%; that for `Cn1cccc1Cc1nnc(SCC(=O)Nc2ccc3c(c2)OCCO3)n1CCc1ccccc1`, 90.2%.
As for `COc1ccc(-c2n[nH]c(C)c2-c2cnn(-c3ccccc3)c2)c(O)c1`, the viability is 85.2%.
The same measure for `N#CCCN1CCN(C(=S)c2ccc(-c3cccc(Cl)c3)o2)CC1`: 76.9%.
With `COc1cccc(NC(=O)c2ccc(S(=O)(=O)N3CCCCC3)cc2)c1`, the viability is 95.6%.
The same measure for `Cc1cccc(N2CCN(C(=O)c3cc4c(C)nc5ccccc5c4o3)CC2)c1C`: 71.7%; for `N#Cc1c(NC(=O)CCCN2C(=O)c3ccccc3C2=O)oc(-c2ccccc2)c1-c1ccccc1`: 101%; for `CCn1c(C(C)NC(=O)c2cccc(C)c2)nc2ccccc21` (stereo unspecified): 102%.
In the case of `COc1cc(/C=C/C2=NC(=O)C(C)(C)O2)ccc1O`, the viability was 65.9%.
Regarding `COc1ccc(OC)c(NC(=O)CN(c2ccc(C(C)C)cc2)S(=O)(=O)c2c(C)noc2C)c1`, the viability is 56.5%.
The same measure for `O=C(Cn1cc2c(n1)CCCCC2)NCCCN1CCOCC1`: 112%; for `O=C(CCS(=O)(=O)c1cccc2nonc12)N1CCN(c2ccc(F)cc2)CC1`: 96.3%; for `Cc1ccc(CNC(=O)CS(=O)Cc2nc(-c3ccccc3C)oc2C)cc1` (stereo unspecified): 90.3%.
The same measure for `CCC(C)(C(=O)NC1CCCC1)N(C(=O)CNC(C)=O)c1ccc(C)cc1` (stereo unspecified): 94.2%; for `COc1ccc(OC)c2c1sc(=NC(=O)c1ccco1)n2C`: 71.2%; for `C=CCNc1ncnc2c1cnn2-c1ccc(Cl)cc1`: 106%.
The result for `O=C(c1cnn2ccccc12)N1CCCc2ccccc21` reads 97.1%.
As for `COc1cc2c(cc1OC)C(C)N(C(=O)c1cc3ccccc3o1)CC2` (stereo unspecified), the viability was 37.3%.
The same measure for `CCOC(=O)C1CCCN(C(=O)CCCn2nc(C)n3c(cc4sccc43)c2=O)C1` (stereo unspecified): 102%; for `CCCc1nnc(NC(=O)c2ccncc2)s1`: 103%; for `Cc1ccc(-c2nc(CS(=O)CC(=O)NCc3ccc(Cl)cc3)c(C)o2)cc1` (stereo unspecified): 73.5%.
The result for `COc1ccc(C)cc1NC(=O)CSc1nnc(-c2ccccn2)n1Cc1ccco1` reads 95.7%.
For the compound `Cc1ccc(C)c(C(=O)Nc2c(C(N)=O)oc3ccccc23)c1`, the viability is 94.2%.
The same measure for `CCCCSc1nc2c(c(=O)[nH]c(=O)n2C)n1CCc1ccccc1`: 84.1%.
The result for `Cn1c(=O)oc2cc(S(=O)(=O)N3CCC(C(=O)NCC4COc5ccccc5O4)CC3)ccc21` (stereo unspecified) reads 103%; that for `COc1ccccc1-n1c(CNC(=O)c2ccccc2)nnc1SCC(=O)Nc1nnc(C)s1`, 103%.

(Values after PubChem BioAssay.)
